Structures are written as SMILES. The campaign covered roughly 360,000 compounds. About 300 (0.083%) were called active. No stated cut-off is given here; in the data, active means activation above about 40%; inconclusive means between about 15% and that limit; inactive means weaker than that. Many of the other results were omitted from the sample, so actives are more common in it than they were.

D(2) dopamine receptor (Homo sapiens), sequence (P14416 whole entry, looked up): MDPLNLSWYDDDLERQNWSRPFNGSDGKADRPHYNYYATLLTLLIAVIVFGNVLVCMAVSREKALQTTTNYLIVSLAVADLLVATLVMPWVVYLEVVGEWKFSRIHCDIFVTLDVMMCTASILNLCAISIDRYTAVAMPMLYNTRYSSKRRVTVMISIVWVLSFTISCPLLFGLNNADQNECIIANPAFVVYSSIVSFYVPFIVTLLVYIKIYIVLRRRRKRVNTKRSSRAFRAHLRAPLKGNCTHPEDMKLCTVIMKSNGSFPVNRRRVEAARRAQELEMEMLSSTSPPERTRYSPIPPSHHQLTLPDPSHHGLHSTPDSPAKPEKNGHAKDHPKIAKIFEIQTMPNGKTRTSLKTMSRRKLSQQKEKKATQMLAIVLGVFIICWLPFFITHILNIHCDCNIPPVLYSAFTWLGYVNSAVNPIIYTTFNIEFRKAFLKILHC

This assay has as its target D(2) dopamine receptor (Homo sapiens) (UniProt P14416). As to the kind of experiment: Beta-Arrestin HTS for Positive Allosteric Modulators of the Human D2 Dopamine Receptor: Agonists. The note with it: DiscoveRx PathHunter D2 beta-arrestin, luminescence, 90 min; hits give high values; 100% = 57 uM dopamine signal. From the text:
There is great interest in identifying small molecule ligands for G-protein coupled receptors (GPCRs) as nearly 50% of all FDA-approved drugs target these important receptor proteins. […] Amongst the dopamine receptors (DARs), the D2 is arguably one of the most validated drug targets in neurology and psychiatry. For instance, all receptor-based antiparkinsonian drugs primarily work via stimulating the D2 DAR, whereas all FDA-approved antipsychotic agents are antagonists of this receptor. The D2 DAR is also therapeutically targeted in other disorders such as restless legs syndrome, tardive dyskinesia, Tourette's syndrome, and hyperprolactinemia.
To this end, a miniaturized qHTS screen was developed to be screened against the Molecular Libraries Small Molecule Repository (MLSMR). This assay seeks to identify agonists against the D2 DAR.
NIH Molecular Libraries Probe Production Network [MLPCN]
NIH Chemical Genomics Center [NCGC]
PI Name: David Sibley, National Institutes of Neurological Disorders and Stroke
DiscoveRx D2 cells were thawed from frozen stock and seeded at 2,100 cells/ 3 uL/well media (DiscoveRx Plating Reagent 2) with MultiDrop Combi dispenser (Thermo Scientific, Logan, UT) onto white tissue culture treated 1536-well Aurora plates (Brooks Automation, Chelmsford, MA) and allowed to attach overnight at 37 deg C, 5% CO2. Next, 23 nL/well of compound solutions in DMSO were added with a pintool transfer (Kalypsis, San Diego, CA). As the positive control, 1 uL/well dopamine (EC100, 57 uM final concentration) diluted in buffer (HBSS + 10 mM HEPES + SMB + 0.1% Tween-20) was dispensed to 1 column of each plate. The rest of the plate was dispensed with buffer only, 1 uL/well as well. The cells were stimulated by compounds or dopamine control for 90 minutes at 37 deg C, 5% CO2, after which 1.5 ul/well of DiscoveRx detection reagent was added with BioRAPTR FRD dispenser. The detection reagent was prepared by mixing of Galacton Star Substrate, Emerald II solution and PathHunter buffer (supplied by the assay kit) together at 1:5:19 proportion accordingly just prior to dispensing. The plates were incubated at ambient temperature for 1 hour and then the luminescent signal was read on ViewLux plate reader (PerkinElmer, Waltham, MA).
For `C/C(=N/Nc1nc(-c2ccccc2)c(CC(=O)O)s1)c1ccccc1`, the activation is -4.03% (inactive).
Then `O=C1CCC(C(=O)Nc2ccc(OC(F)F)cc2)N1` (stereo not given), with -0.767% (inactive); and `COc1cc(C(=O)Nc2cc(C(F)(F)F)ccc2N2CCOCC2)ccc1O`, with -0.449% (inactive).
For `NC(=O)C(Cc1ccccc1)NC(=O)C12CC3CC(CC(C3)C1)C2` (stereo not given), the activation is -2.84% (inactive).
Then `O=C(c1ccco1)N1CCN(Cc2cccc(C(F)(F)F)c2)CC1`, with 41.8% (active); and `O=C(CSc1nc2cccc(F)c2c(=O)n1-c1ccccc1)Nc1ccc2c(c1)CCC2`, with 0.472% (inactive).
Then `CC(=O)c1c(N2CCN(c3ccc(F)cc3)CC2)nc(=S)n(-c2ccccc2)c1C`, with -6.73% (inactive).
With `CC(C)C1C(=O)N(Cc2cn(CCC3OCCO3)nn2)CCS(=O)(=O)N1Cc1ccc(-c2ccccc2C(F)(F)F)cc1` (stereo not given), the activation is -3.03% (inactive).
The figure for `Cc1ccc(CN2CCN(/N=C/c3cccnc3)CC2)c(C)c1` is -1.75% (inactive); for `Oc1cc2c(cc1O)CN(C(=S)NCCc1ccc(Cl)cc1)CCC2` it is -1.87% (inactive); for `CCCCN(Cc1ccccc1)C(=O)C1CCN(Cc2sccc2C)CC1` it is -2.44% (inactive).
The figure for `Cc1cc(C)n2nc(C(=O)N3CCN(Cc4ccc5c(c4)OCO5)CC3)nc2n1` is 10.2% (inactive).
The figure for `Cc1ccc(C(=O)O/N=C(\N)c2ccccn2)cc1Cl` is 5.09% (inactive); for `Oc1ccccc1CNc1ncc(Br)cc1Br` it is 0.262% (inactive).
For the compound `O=C(NCc1ccco1)c1ccc(NS(=O)(=O)c2cccc([N+](=O)[O-])c2)cc1`, the activation is 2.68% (inactive).
Then `O=C(CN1CCN(S(=O)(=O)c2ccc3ccccc3c2)CC1)NC(=O)NC1CCCCC1`, with -2.7% (inactive).
With `COc1ccc(N2C(=O)C3C(C2=O)C(C(=O)c2ccccc2)N2CCCC32)cc1` (stereo not given), the activation is -3.43% (inactive).
As to `CCCCNC(=O)c1nc(C2CCN(S(=O)(=O)c3ccc(F)c(F)c3)CC2)oc1-c1cccc(C(F)(F)F)c1`, the activation was -1.93% (inactive).
Then `CO/N=C/c1cn(-c2ccc(Cl)cc2)nn1`, with -5.2% (inactive); and `Cc1noc(C)c1C(=O)NC(C)c1ccc2c(c1)OCO2` (stereo not given), with 2.73% (inactive); and `COc1ccccc1N1CCN(S(=O)(=O)CCNC(=O)c2ccc(OC(C)C)cc2)CC1`, with 4.66% (inactive).
The figure for `CN(C(=O)c1cccc(NC(=O)Cc2ccc(NC(=O)C3CCCN(C(=O)C4CCCC4)C3)cc2)c1)C1CCC1` (stereo not given) is 1.94% (inactive).
The figure for `CCOc1ccc(NC(=O)CN(C)C(=O)c2c(C)noc2C)cc1OCC` is -1.71% (inactive); for `C=CS(=O)c1sc(Cl)c(N2CCOCC2)c1[N+](=O)[O-]` (stereo not given) it is -11% (inactive); for `O=C(CS(=O)(=O)c1cn(Cc2ccc(Cl)cc2)c2ccccc12)N1CCOCC1` it is -7.71% (inactive).
Turning to `CN(C)C(=O)CCC(=O)N1CCCCC1C(=O)Nc1ccc(Oc2ccccc2F)cc1` (stereo not given), the activation is -8.59% (inactive).
As to `O=C(NC1CC2CCCC(C1)N2C(=O)N1CCCCC1)C1CCCCC1` (stereo not given), the activation is -2.68% (inactive).
The figure for `O=C(Nc1ccccc1N1CCOCC1)c1ccc(OCc2cscn2)cc1` is 9.98% (inactive); for `CN(C)C(=O)c1nc2ccc(Cl)cn2c1CN1CCN(c2ncccn2)CC1` it is -28.2% (inactive).
The figure for `CCOc1ccc(Nc2nc(Cc3nnc(SCC(=O)c4ccc(C)cc4)o3)cs2)cc1` is 0.605% (inactive); for `CN(CCc1ccccn1)C1CCCN(S(=O)(=O)c2ccccc2Cl)C1` (stereo not given) it is 4.32% (inactive).
Consider `Cc1ccc(C(=O)NC2CCCC(C)C2C)cc1S(=O)(=O)N1CCCCC1` (stereo not given), for which the activation is -2.55% (inactive).
With `CC(C)(O)C#Cc1ccc(CNC[C@H]2O[C@@H](n3cnc4c(=O)[nH]c(N)nc43)[C@H](O)[C@@H]2O)s1`, the activation was -5.21% (inactive).
With `O=C(CSc1ccsc1[N+](=O)[O-])N1CCCCC1`, the activation was -4.54% (inactive).
As to `CC(C)Oc1ccc(CN2CCC2(C)C(=O)NCc2ccc(C(F)(F)F)cc2)cc1` (stereo not given), the activation was -5.75% (inactive).
The figure for `O=S(=O)(NCCS(=O)(=O)N1CCN(c2ccccc2)CC1)c1ccc(F)cc1` is -3.38% (inactive).
Then `CCS(=O)(=O)N1CCC(N2CCN(c3ccccc3)CC2)CC1`, with 45.9% (active).
Turning to `CSCCC(NC(=O)COc1ccccc1)C(=O)N(C)CC(=O)Nc1ccc(C)cc1` (stereo not given), the activation was -3.34% (inactive).
Then `CN(CC(=O)NC1CCCCC1)S(=O)(=O)c1cccc2cccnc12`, with -4.91% (inactive); and `CCOc1ccc(C(=O)NCC(=O)N2CCN(c3ccc(C(F)(F)F)cn3)CC2)cc1`, with 9.96% (inactive).
The figure for `O=C(NNS(=O)(=O)c1ccc(F)cc1)C1CCCCC1` is -2.79% (inactive); for `N#CC1(Nc2ccc3c4c(cccc24)CC3)CCCCC1` it is -1.77% (inactive).
As for `Cc1ccc(CN2CCN(c3ncccn3)CC2)c(C)c1`, the activation was 101% (active).
The figure for `CCOc1ccc(Oc2nc(C)cc(OC)n2)nn1` is -3.16% (inactive); for `O=C(NCCO)c1cccc(-c2cccc3nccn23)c1` it is -5% (inactive); for `CC(=O)NC1(c2ccc(F)cc2)CCN(C(=O)c2c(F)cccc2F)CC1` it is -4.03% (inactive).
The figure for `Cn1nc(C(F)(F)F)c(C(=O)Nc2cccc(C(F)(F)F)c2)c1SCc1ccc(Cl)cc1` is 2.52% (inactive).
Then `CN(C)CCNC(=O)c1ccc(-c2cn3c(-c4ccc(Oc5ccccc5)cc4)cnc3cn2)cc1`, with 3.24% (inactive).
In the case of `CNc1cncc(-c2cccc(C(=O)N3CCOCC3)c2)n1`, the activation was -3.27% (inactive).
Then `CC(=O)Nc1cccc(/C(C)=N/NC(=O)c2c(-c3ccccc3Cl)noc2C)c1`, with -0.376% (inactive); and `CC1(C(=O)Nc2ccccc2Br)CCN1C(=O)CC1CC1` (stereo not given), with -0.948% (inactive).
Regarding `CNC(=O)c1csc(Cc2c(Cl)sc3ccc(Cl)cc23)n1`, the activation is 4.37% (inactive).
Then `COc1ccc(S(=O)(=O)N(C)C[C@@H]2Oc3ccc(NS(=O)(=O)c4cn(C)cn4)cc3C(=O)N([C@@H](C)CO)C[C@@H]2C)cc1`, with -2% (inactive); and `CC(=O)c1nnn(-c2ccc(Cl)cc2C#N)c1C`, with -0.344% (inactive); and `COc1ccc(-c2ccc3nnc(SCC(=O)Nc4ccc(NC(C)=O)cc4)n3n2)cc1`, with 0.231% (inactive).
Then `CC(C)c1cccc(-c2csc(C(O)c3ccccc3)n2)c1` (stereo not given), with 5.04% (inactive); and `CCN1CCN(C(=O)/C=C\C(=O)O)CC1`, with -0.987% (inactive).
The figure for `COc1ccc(C(=O)NCC2CCCO2)cc1S(=O)(=O)NCc1ccc(Cl)cc1` (stereo not given) is 0.708% (inactive).
Consider `C/C(=N\NC(=O)c1ccc(CSc2nc(C)cc(C)n2)cc1)C1CCCCC1`, for which the activation was 2.32% (inactive).
Regarding `O=C(CC1SC(=Nc2ccccc2)N(Cc2ccccn2)C1=O)Nc1cccc(Cl)c1` (stereo not given), the activation was 0.599% (inactive).
On to `Cc1cc(C)cc(N(CC(=O)N2CC=C(c3ccccc3)CC2)S(=O)(=O)c2c(C)noc2C)c1`, for which the activation was 0.128% (inactive).
Take `CC(NC(=O)CNC(=O)Cc1cccc2ccccc12)c1ccc(S(N)(=O)=O)cc1` (stereo not given): the activation was -2.38% (inactive).
Consider `CSc1nnc2c(n1)OC(c1cn(C)c3ccccc13)N(C(C)=O)c1ccccc1-2` (stereo not given), for which the activation is -3.75% (inactive).
Then `CC1=C(C(=O)Nc2cccc(C(=O)NCC(C)c3ccccc3)c2)SCCO1` (stereo not given), with 2.99% (inactive).
Then `O=C(NC1CCCCC1)C1CC(=O)N(CCc2ccccc2)C1` (stereo not given), with -0.239% (inactive).
Then `Cc1ccccc1Nc1scc(-c2ccc(Br)cc2)[n+]1-c1ccccc1C`, with -4.78% (inactive); and `O=C(CSc1ccccn1)Nc1nc2c(ccc3ccccc32)s1`, with -0.569% (inactive); and `COCCn1c(C)cc(C(=O)COC(=O)/C=C/c2cccc(OC)c2)c1C`, with -0.488% (inactive).
Take `Cc1cc(C)cc(C(=O)N(CCc2ccccc2)C2=CC3CCC(C2)N3C)c1` (stereo not given): the activation is 0.198% (inactive).
Take `O=C(Nc1ccc(N2CCOCC2)nc1)c1c(F)cccc1F`: the activation was -1.59% (inactive).
`COc1cc(C(=S)N2CCOCC2)cc(OC)c1OC(=O)c1cc([N+](=O)[O-])c(C)c([N+](=O)[O-])c1`: the activation is 4.7% (inactive).
On to `Cc1ccc(-c2csc(C(C#N)=C(O)CN3CCN(C(=O)c4ccco4)CC3)n2)cc1`, for which the activation was 9.93% (inactive).
As for `CCOC(=O)C(CCOc1cccc(CC)c1)C(=O)OCC`, the activation was -1.01% (inactive).
Turning to `CC1CC(C)CN(C(=O)COC(=O)c2ccc3ncsc3c2)C1` (stereo not given), the activation was 0.233% (inactive).
The figure for `O=C(NCC1CCCO1)C1CCN(C2CCN(C(=O)C3CCCCC3)CC2)CC1` (stereo not given) is 0.237% (inactive); for `O=C(Cn1c(-c2ccc(Cl)cc2)noc1=O)N1CCN(c2ccccc2F)CC1` it is 3.21% (inactive); for `CC(C)c1cccc(C(C)C)c1Nc1cn[nH]c1` it is 8.06% (inactive).
Then `Cc1ccc(S(=O)(=O)N(CC(=O)Nc2cccc([N+](=O)[O-])c2)Cc2ccc(Cl)cc2)cc1`, with -7.47% (inactive).
For the compound `CC(=O)N1C[C@@H](CO)[C@@H](N(C)C(=O)c2ccco2)C[C@H]1c1ccccc1`, the activation was -6.66% (inactive).
The figure for `COc1cccc(C(O)c2ncc(-c3ccc4ccccc4c3)[nH]2)c1` (stereo not given) is -2.42% (inactive); for `O=C(O)C1CCN1C1CCCCC1` (stereo not given) it is -0.715% (inactive).
The figure for `CCOC(=O)C(C)Sc1nnc(CSc2nc3nc(C)cc(C)n3n2)o1` (stereo not given) is -4.24% (inactive).
Then `CC(=O)NC(c1ccccc1)c1nc(-c2cccc(C(C)C)c2)cs1` (stereo not given), with 1.91% (inactive); and `Nc1cc2c(cc1Br)-c1ccc(F)cc1C2=O`, with 0.435% (inactive); and `CNC[C@@H]1Oc2c(NS(C)(=O)=O)cccc2C(=O)N([C@@H](C)CO)C[C@H]1C`, with -2.2% (inactive).
With `O=C(NNc1nc(N2CCCC2)nc(N2CCCC2)n1)c1ccccc1`, the activation was 1.25% (inactive).
The figure for `COc1ccc(N(CC(=O)Nc2cc(OC)cc(OC)c2)S(=O)(=O)c2c(C)n[nH]c2C)cc1` is -3.11% (inactive).
With `CCCN(CCC)c1c([N+](=O)[O-])c(=O)oc2ccccc12`, the activation is -4.9% (inactive).
Take `CCC(=NC1CC(C)(C)NC(C)(C)C1)C1=C(O)CC(C)(C)CC1=O`: the activation was 0.839% (inactive).
The figure for `CC(NCc1ccccc1OC1CCCC1)c1ccccc1` (stereo not given) is -2.1% (inactive).

(Values after PubChem BioAssay AID624465 (National Center for Advancing Translational Sciences (NCATS), 2012).)
